An excerpt weighted towards active compounds, which were near 7.5% of everything screened.
VACV mCherry inh: vaccinia inhibition (mCherry reporter); Vaccinia virus mCherry reporter infection, fluorescence; Potency, µM (top dose mostly 36.5 µM), without a hit: top-dose activity change, negative = inhibition, most hits filed as inhibitors; AID 720579; hit rate 0.63% among 310,000; calls by dose curve; tested in A549 cells; further: potency means the concentration at half of the fitted maximal effect; nearly all actives have a fitted effect of over 35% in size
HCMV inh: inhibitors of human cytomegalovirus; activity change, negative = inhibition, % at 57.5 µM; AID 1259415; HFF cells, HCMV-luciferase reporter, 72 h; active compounds read low; hit rate 4.5% among 410,000; in the data active means activity change below about -60%; inconclusive means no clear call, values can overlap the other calls; inactive means above about -39%
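Compounds were evaluated in HFFs infected with an HCMV luciferase reporter virus (MOI 1 PFU/cell). Luciferase in lysates collected 72 h post infection served as the replication measure.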
HCV inh: HCV inhibition; Huh7.5.1 HCVcc-Cre infection, luciferase reporter, 44 h; Potency, µM (series often up to 41.8 µM), for inactives: at the highest dose activity change, negative = inhibition, hits mostly inhibitors; hit rate 3.4% among 340,000; AID 651820; further: potency means the concentration at half of the fitted maximal effect
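HCVcc-Cre virus at an moi near 0.5 was added right after compound to cells cultured 4 h from seeding (1,000 cells/well). Luciferase activity was determined 44 h later, 15 min after substrate addition at RT.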
FMDV antiviral: blocks foot and mouth disease virus. hit rate 1.2% among 410,000. FMDV antiviral cell-based qHTS. Potency, µM (top dose mostly 57.9 µM), for the others: at the top dose activity change, negative = inhibition, hits mostly inhibitors; calls by dose curve; tested in HEK293T cells; further: read-out not given here; potency means the concentration at half of the fitted maximal effect; nearly all actives have a fitted effect of over 45% in size
FBPA Giardia inh: inhibitors of Giardia lamblia fructose-1,6-bisphosphate aldolase; A8B2U2; purified Giardia FBPA; Potency, µM (titrated, usually from 59.6 µM), inactives show at the top dose activity, negative = inhibition, hits mostly inhibitors; hit rate 0.71% among 290,000; further: potency means the concentration at half of the fitted maximal effect; nearly all actives have a fitted effect of over 55% in size
Target sequence (A8B2U2 whole entry, looked up): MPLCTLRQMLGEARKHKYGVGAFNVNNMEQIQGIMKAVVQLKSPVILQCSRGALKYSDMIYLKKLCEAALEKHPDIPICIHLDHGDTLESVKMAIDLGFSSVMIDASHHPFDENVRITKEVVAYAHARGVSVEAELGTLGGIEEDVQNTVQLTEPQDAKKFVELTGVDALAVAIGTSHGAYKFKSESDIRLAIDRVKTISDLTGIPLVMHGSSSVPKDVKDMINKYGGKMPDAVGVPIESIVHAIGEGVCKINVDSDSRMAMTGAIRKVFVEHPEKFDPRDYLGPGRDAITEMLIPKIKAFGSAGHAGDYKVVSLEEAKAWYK
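40 nM FBPA preincubated 10 min at RT with compound (up to 57.5 uM final), then substrate plus GAPDH/TPI/NAD/arsenate coupling and diaphorase/resazurin added. Fluorescence read after 20 min at RT, 525/598 nm.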
VACV Venus inh: inhibitors of vaccinia virus (Venus reporter) | Vaccinia virus Venus reporter expression, fluorescence | Potency, µM (top dose mostly 36.5 µM), without a hit: at the highest dose activity change, negative = inhibition, actives largely listed as inhibitors | hit rate 0.46% among 330,000; calls by dose curve; tested in A549 cells; further: potency means the concentration at half of the fitted maximal effect; nearly all actives have a fitted effect of over 30% in size
The depositor's hits bear a star; i = inactive; ? = inconclusive; . = no result shown; + = active, no number; ! = not active in a repeat; [ ] = remark or other dose. Unless noted, the call rests on the fitted dose curve; in most records, active means well fitted curve in the direction sought with a large enough effect; inconclusive means small, poorly fitted or top-dose-only effect, or another doubt; inactive means no such curve, though single readings can be large; an effect the other way counts as inactive or inconclusive. On the % scale 0 is the no-effect control and ±100 the full control effect.

SMILES | VACV mCherry inh | HCMV inh | HCV inh | FMDV antiviral | FBPA Giardia inh | VACV Venus inh
CCOc1ccccc1OCC(=O)Nc1cc(S(=O)(=O)N2CCCCC2)ccc1N1CCN(CC)CC1 | -14% | 2 | ? | -22% | . | -17%
O=S(=O)(Nc1cccc(-c2ccc3nncn3n2)c1)c1cc(F)ccc1F | ? | 0 | 10% | 48% | . | -7%
CCc1cccc(CC)c1NC(=O)C1CN(S(=O)(=O)c2ccccc2)CCN1S(=O)(=O)c1ccccc1 (centres undefined) | i | -35 | 13µM* | -9% | -1% | -14%
Cc1ccc(C(=O)NCc2cccc(C(F)(F)F)c2)cc1S(=O)(=O)N1CCCCC1 | -28% | -66* | ? | ? | . | -5%
CCOC(=O)[C@@H]1[C@H]2COc3ccc(Br)cc3[C@H]2N2C(=O)N(c3ccc(Br)cc3)C(=O)[C@]12C | i | . | 32µM* | -17% | -1% | -7%
CC(C)OCCCNc1ccc(N2C(=O)CCCC2=O)cc1[N+](=O)[O-] | . | -28 | -7% | -7% | -8% | .
CCN(CC)S(=O)(=O)c1cccc(NC(=O)/C=C/c2cccc([N+](=O)[O-])c2)c1 | ? | -85* | 6.3µM* | 18µM* | -3% | ?
CC(=O)Nc1cn(-c2ccccc2)nc1-c1ccccc1 | i | -27 | 4% | -1% | 3% | 0%
Cc1cc(N2CCCC2)nc2ccc(NC(=S)NCCCN3CCC(C)CC3)cc12 | 14µM* | -88* | 10µM* | -15% | -2% | ?
Cc1ccc(-c2noc(-c3nnn(CC(=O)Nc4cc(C)cc(C)c4)c3N)n2)cc1 | 1% | 16 | . | -8% | . | -4%
Cc1c(C(=O)NCc2ccc3c(c2)OCO3)sc(=O)n1Cc1ccc(S(=O)(=O)N(C)C)cc1 | -13% | -30 | . | ? | . | -12%
CN(C)/C=C/C(=O)/C=C/c1ccc(Cl)cc1Cl | -14% | -16 | -5% | 51% | 3% | -12%
CC1(CO)COC2(OC1)C(=O)Nc1ccccc12 (centres undefined) | i | -76* | 7% | -5% | . | -14%
Cc1cc(-n2c(SCc3ccccc3F)nc3[nH]ncc3c2=O)ccc1Cl | -13%[7.34 µM] | -64* | . | -18% | . | -8%[7.34 µM]
CN1CCN(S(=O)(=O)Cc2ccc(Cl)cc2)CC1 | -12% | -7 | -5% | 0% | 0% | -9%
CCC(C(=O)Nc1cc(F)ccc1F)n1nc(C)c2c(C)n(-c3ccc(C)cc3)nc2c1=O (centres undefined) | -22% | -95* | 8.9µM* | ? | 9% | -15%
CCOC(=O)C1=C(COC(=O)C2CC(=O)N(CCc3ccccc3)C2)NC(=O)NC1C (centres undefined) | . | 0 | 12% | -1% | . | .
Cc1ccc(NC(=O)/C(C#N)=C(\N)C(Cl)(Cl)Cl)nc1 | -21% | . | 10µM* | -67% | -18% | -10%
COC(=O)C1CCC(=O)N1C(c1ccc(OC)cc1)c1cc(OC)c(OC)c(OC)c1 (centres undefined) | ? | -81* | ? | 0% | . | ?
CCCCn1c(=N)n(CC(=O)c2ccco2)c2ccccc21 | -25% | -16 | ? | . | 0% | -19%
Cc1ccc(C)c(NC(=O)CN(C)C(=O)c2oc3c(Cl)cccc3c2C)c1 | ? | -27 | ? | -12% | . | -5%
COC(=O)c1ccc(Sc2nnnn2-c2ccccc2)c([N+](=O)[O-])c1 | -28% | -40 | 2% | 20µM* | 0% | -25%
CC1(C(=O)NCCc2c[nH]c3ccccc23)CCN1CC1CCCCC1 (centres undefined) | -4% | -64* | . | -22% | . | -9%
O=c1[nH]c(=O)n([C@H]2C[C@H](O)[C@@H](CO)O2)cc1F | ? | -67* | ? | -16% | -3% | ?
Cc1ccc(S(=O)(=O)Nc2c(C)nn(C)c2C)cc1 | -7% | 3 | -20% | . | -2% | -8%
SMILES | VACV mCherry inh | HCMV inh | HCV inh | FMDV antiviral | FBPA Giardia inh | VACV Venus inh
Cc1cc2cc(C)c3nnc(SCc4ccccn4)n3c2cc1C | -21% | -65* | ? | -35% | 1% | -5%
CCC(=NCCc1ccccc1)c1c(O)[nH]c(=O)[nH]c1=O | -11% | 28 | 0.32µM* | -16% | 0% | -16%
Clc1ccc2oc(-c3ccccc3)cc(=NCCCN3CCOCC3)c2c1 | -16% | 7 | ? | 21% | 4% | -18%
COc1ccc(CN(Cc2ccccc2)C(=O)c2ccco2)cc1COc1ccc(NC(C)=O)cc1 | i | . | . | . | . | -8%
Cc1ccc(OCC(O)CN2CCC(Cc3ccccc3)CC2)c(C)c1 (centres undefined) | . | -77* | 11µM* | 4% | . | .
Cc1ccccc1NC(=O)CCc1c(C)nn(-c2ccc(N3CCOCC3)nn2)c1C | -17% | + | 19% | -5% | -14% | -25%
CCOc1ccccc1CNC(=O)Cn1ccc2cc(S(=O)(=O)N3CCC(C)CC3)ccc21 | . | . | ? | 3% | -10% | .
COc1ccc(CCN=C(C)c2cc(C)c(C)cc2O)cc1OC | -10% | -30 | -8% | 30% | 3% | 10%
CCOc1ccc(NC(=O)CN(C)C(=O)c2ccccc2OCc2cccc(C)c2)cc1OCC | -17% | 0 | 10µM* | -24% | . | ?
O=C(Nc1nc(-c2cc(F)ccc2F)cs1)C1=NN(c2ccccc2)C(=O)CC1 | i | 61 | 3% | -31% | -10% | -3%
Cc1cccnc1NC(=O)c1cccc(S(=O)(=O)N2CCCc3ccccc32)c1 | -2% | -1 | -25% | -25% | . | -24%
COc1ccc(C(=O)C2CCCN(Cc3cccn3-c3ccccn3)C2)cc1F (centres undefined) | -5% | -26 | -18% | -13% | 8% | -22%
O=C(CCNC(=O)N1CC(=O)Nc2ccccc21)NCc1cccc(C(F)(F)F)c1 | -5% | ? | . | -14% | . | -15%
Cc1c(C(=O)N2CCN(c3ccc([N+](=O)[O-])cc3)CC2)oc2ccccc12 | . | -21 | ? | ? | . | .
CC(=O)N=c1c(C#N)cc2c(=O)n3cccc(C)c3nc2n1Cc1ccco1 | . | ? | 11µM* | -4% | -1% | .
COc1cccc(Nc2sc(C(=O)c3ccc(F)cc3)c(N)c2C(=O)NCc2ccc(Cl)cc2)c1 | -11% | 27 | . | -18% | . | -6%
COCC(=O)NC1CC2CCC(C1)N2C(=S)Nc1ccccc1C(=O)OC (centres undefined) | 6% | -83* | 3% | -11% | 24% | -11%
COc1cccc(CNCc2ccc(OC)c3ccccc23)c1OC | -17% | 19 | ? | -15% | ? | -19%
O=C(NNc1ccccc1F)c1sccc1Cl | -19% | . | . | . | . | -14%
CCOc1ccc(-n2c(C)cc(/C=N\NC(=O)CC(=O)NC3CCCCC3)c2C)cc1 | -17% | -81* | -11% | -29% | -9% | -15%
Cc1nc(=S)c2c([nH]1)-c1ccccc1CC21CCCCC1 | ? | 1 | -15% | -13% | 3% | ?
CCN1CCN(c2cc(C)c3cc(NC(=O)c4cccc(C(F)(F)F)c4)ccc3n2)CC1 | -10% | -30 | . | -19% | . | -14%
CC(=O)Nc1cccc(NC(=O)CSc2ncc(C(=O)Nc3ccccc3)c(=O)n2C)c1 | -9% | 10 | 11µM* | ? | . | -1%
Cc1ccc(C)c(CN2C(=O)c3ccccc3S(=O)c3ccc(C(=O)N4CCC(C)CC4)cc32)c1 (centres undefined) | -23% | ? | . | 0% | . | -14%

Bioassay records deposited in PubChem BioAssay by National Center for Advancing Translational Sciences (NCATS).
